# Assay results taken from PubChem BioAssay (NCI).
# Compounds without any hit were thinned out: in the full panel of roughly 83,000, 20% have a hit.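 Single-concentration screen, 48 h exposure, 96-well plates. Endpoint: percent growth. Below 10 = active.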 Unmarked numbers belong to inactive results. Activity calls are given as the source filed them.
# Legend:
# Test in all cases: NCI-60 one-dose screen, 48 h (100 = growth as untreated, 0 = no growth, -100 = all killed)
# Conditions in all cases: 10 µM unless noted
# SR leukemia = test system: SR leukemia
# RPMI-8226 leukemia = test system: RPMI-8226 leukemia
# OVCAR-8 ovarian = test system: OVCAR-8 ovarian
# OVCAR-5 ovarian = test system: OVCAR-5 ovarian
# OVCAR-4 ovarian = test system: OVCAR-4 ovarian
# SK-OV-3 ovarian = test system: SK-OV-3 ovarian
# IGROV1 ovarian = test system: IGROV1 ovarian
# OVCAR-3 ovarian = test system: OVCAR-3 ovarian
# HS 578T breast = test system: HS 578T breast
# NCI/ADR-RES ovarian = test system: NCI/ADR-RES ovarian
# T-47D breast = test system: T-47D breast
# BT-549 breast = test system: BT-549 breast
# MDA-MB-435 melanoma = test system: MDA-MB-435 melanoma
# SW-620 colon = test system: SW-620 colon
# MCF7 breast = test system: MCF7 breast
# HCT-116 colon = test system: HCT-116 colon
# HCC-2998 colon = test system: HCC-2998 colon
# KM12 colon = test system: KM12 colon
SMILES,growth (SR leukemia),growth (RPMI-8226 leukemia),growth (OVCAR-8 ovarian),growth (OVCAR-5 ovarian),growth (OVCAR-4 ovarian),growth (SK-OV-3 ovarian),growth (IGROV1 ovarian),growth (OVCAR-3 ovarian),growth (HS 578T breast),growth (NCI/ADR-RES ovarian),growth (T-47D breast),growth (BT-549 breast),growth (MDA-MB-435 melanoma),growth (SW-620 colon),growth (MCF7 breast),growth (HCT-116 colon),growth (HCC-2998 colon),growth (KM12 colon)
O=C(Nc1ncc(Cc2ccccc2Cl)s1)c1cccs1,20.4%,73.5%,85.7%,87.9%,74.4%,81.7%,72.3%,79.2%,74.4%,53.7%,56.1%,68.7%,3.49% (active),58.6%,46.3%,58.1%,72.8%,
COc1ccccc1-n1c(-c2cc(O)ccc2C)cn2c3c(=O)[nH]c(=O)n(C)c3nc12,86.2%,90.7%,66.5%,95.3%,98.2%,47.4%,10.3%,65.3%,20.4%,101%,87.8%,100%,104%,106%,84.1%,86.5%,98.6%,108%
COc1cc(C2C3=C(COC3=O)N(CCO)c3cc4c(cc32)OCCO4)cc(OC)c1OC (stereo unspecified),1.09% (active),21.9%,6.75% (active),41.5%,24.9%,5.64% (active),4.17% (active),-55.6% (active),-4.92% (active),48.2%,67.2%,-4.33% (active),-32.8% (active),11.9%,11.2%,0.547% (active),-0.511% (active),-28.6% (active)
O=C1NC(=C(Cl)Cl)/C(=N/S(=O)(=O)N2CCCCC2)N1,-46% (active),-22.7% (active),9.05% (active),90.9%,79.9%,94%,1.81% (active),-57% (active),29.1%,98.5%,41.6%,63.6%,47.6%,-62.3% (active),10.1%,6.37% (active),4.74% (active),5.62% (active)
N#Cc1nc2c(S(=O)(=O)c3ccccc3)c(N)n(Cc3cccnc3)c2nc1C#N,36.1%,99.2%,70.9%,96.5%,92.4%,76.9%,46.1%,73.4%,59.5%,94.6%,58.6%,65.4%,94.9%,77.7%,91.3%,98.2%,104%,
COc1ccc2[nH]cc(-c3nc(-c4cn(C)c5ccncc45)cs3)c2c1,-11.2% (active),-40.3% (active),-9.37% (active),103%,24.1%,112%,-38.5% (active),117%,101%,62.1%,92.1%,85.1%,64.7%,-56.9% (active),-39.4% (active),-83.8% (active),-38.9% (active),
Cn1cc(-c2ccc3cc(-c4ccc(CC(=O)Nc5cc(C(C)(C)C)on5)cc4)cnc3c2)cn1,3.71% (active),19.6%,20.4%,56.7%,-21.9% (active),5.31% (active),3.11% (active),48.9%,9.69% (active),33.1%,34.5%,33%,17.1%,12.8%,40.8%,9.3% (active),57.8%,9.57% (active)
COc1ccc(Cc2nnc(Nc3nc4ccccc4s3)s2)cc1,60.6%,107%,103%,89.1%,105%,115%,94%,103%,94.6%,95.7%,113%,99.6%,96.8%,97.8%,105%,104%,,
O=C1c2cc3c(cc2-c2c1c1ccc(Cl)cc1c(=O)n2C[C@H](O)CO)OCO3,-2.7% (active),-11.9% (active),3.37% (active),-7.3% (active),4.86% (active),-2% (active),8% (active),-17.3% (active),26.2%,3.2% (active),-6.44% (active),1.39% (active),-59.7% (active),-4.07% (active),-1.79% (active),-25.6% (active),4.32% (active),
